In the supplement of paper PMC6555819:

Key:
Test in all cases: PBM binding z-score (relative to random genomic background probes); higher = stronger binding; sequences stand for … in GC…GCGATTGACAGCGTAGAATGAAGG
[1] = test system: FXR:RXRa (NR concentration 270 nM, RXRa partner concentration 90 nM)
Procedure, shortened: (§1)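 Scanned fluorescence from custom Agilent 4×180K protein-binding microarrays was regression-normalized. Binding z-scores use random background probes as reference. Ligand-free nuclear receptor dimers were incubated on the arrays for 1 h and detected with antibodies against each partner (one per run).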

[2] = test system: LXRa:RXRa (NR concentration 270 nM, RXRa partner concentration 90 nM)
Procedure, shortened: as §1

[3] = test system: LXRa homodimer (NR concentration 270 nM)
Procedure, shortened: as §1

[4] = test system: LXRb:RXRa (NR concentration 270 nM, RXRa partner concentration 90 nM)
Procedure, shortened: as §1

[5] = test system: LXRb homodimer (NR concentration 270 nM)
Procedure, shortened: as §1

[6] = test system: PPARa:RXRa (NR concentration 270 nM, RXRa partner concentration 90 nM)
Procedure, shortened: as §1

[7] = test system: PPARg:RXRa (NR concentration 180 nM, RXRa partner concentration 90 nM)
Procedure, shortened: as §1

[8] = test system: PPARg:RXRa 270nM:90nM, anti-RXR (NR concentration 270 nM, RXRa partner concentration 90 nM)
Procedure, shortened: as §1

[9] = test system: PPARg:RXRa 30nM:10nM, anti-RXR (NR concentration 30 nM, RXRa partner concentration 10 nM)
Procedure, shortened: as §1

[10] = test system: PPARg:RXRa 90nM:30nM, anti-RXR (NR concentration 90 nM, RXRa partner concentration 30 nM)
Procedure, shortened: as §1

[11] = test system: PPARg:RXRa DBDmut IVT, anti-RXR (DBD mutation: RXRa K156A/R161A, NR concentration 270 nM, RXRa partner concentration 90 nM)
Procedure, shortened: as §1

[12] = test system: PPARg:RXRa IVT, anti-PPARg (NR concentration 270 nM, RXRa partner concentration 90 nM)
Procedure, shortened: as §1

[13] = test system: PPARg DBDmut:RXRa IVT, anti-PPARg (DBD mutation: PPARg1 K132A/R137A, NR concentration 270 nM, RXRa partner concentration 90 nM)
Procedure, shortened: as §1

[14] = test system: PPARg DBDmut IVT, anti-PPARg (DBD mutation: PPARg1 K132A/R137A, NR concentration 270 nM)
Procedure, shortened: as §1

[15] = test system: PPARg homodimer (NR concentration 180 nM)
Procedure, shortened: as §1

[16] = test system: PXR:RXRa (NR concentration 270 nM, RXRa partner concentration 90 nM)
Procedure, shortened: as §1

[17] = test system: PXR homodimer (NR concentration 270 nM)
Procedure, shortened: as §1

[18] = test system: RARa homodimer (NR concentration 270 nM)
Procedure, shortened: as §1

[19] = test system: RARb:RXRa (NR concentration 270 nM, RXRa partner concentration 90 nM)
Procedure, shortened: as §1

[20] = test system: RARa:RXR (NR concentration 270 nM, RXRa partner concentration 90 nM)
Procedure, shortened: as §1

Sequence	PBM binding z-score [1]	PBM binding z-score [2]	PBM binding z-score [3]	PBM binding z-score [4]	PBM binding z-score [5]	PBM binding z-score [6]	PBM binding z-score [7]	PBM binding z-score [8]	PBM binding z-score [9]	PBM binding z-score [10]	PBM binding z-score [11]	PBM binding z-score [12]	PBM binding z-score [13]	PBM binding z-score [14]	PBM binding z-score [15]	PBM binding z-score [16]	PBM binding z-score [17]	PBM binding z-score [18]	PBM binding z-score [19]	PBM binding z-score [20]
AGTCAGAGTTCATCTAGGTAACGTAAGATATGCT	6.74	5.36	4.78	3.63	1.48	4.64	4.23	4.21	1.67	3.42	0.73	2.55	1.05	0.893	1.46	5.25	9.2	1.13	4.3	–
GACACAGGGTCAGCTAGAGGCCAGAGTATGGAAA	4.61	2.62	-0.521	2.32	-0.984	4.57	3.5	3.17	0.295	1.71	0.69	1.9	-0.301	-0.892	1.74	2.92	-0.286	-0.561	4.26	–
CAAACTAGGTCAAAGGTCAAAGTTGAGCCAACCA	8.49	7.15	5.63	7.42	3.19	7.85	14	11.5	12.5	13.5	8.56	9.49	2.5	3.77	3.75	7.31	1.83	2.12	5.96	–
ACTAGTTGTTCAGCTGAGGTCACACACAATTCGG	3.49	3.18	2.25	3.55	0.715	3.83	1.53	1.94	0.705	1.03	0.514	2.19	0.853	0.948	2.16	4.83	1.87	1.09	3.28	–
TAGCCTAGGTCATGGGCCAGTTTACCACGCGAAC	4.52	3.85	0.503	2.26	-0.093	4.37	3.6	3.88	0.612	2.88	1.76	3.27	-0.261	-0.602	1.68	2.12	-0.368	-0.379	3.82	–
ATATGGAGGTTAAGGGTCATTCAGGTTGGTTCGC	6.25	5.67	3.97	5.2	1.77	6	9.22	8.75	7.43	10.3	3.59	5.42	3.41	2.22	4.57	6.14	3.95	3.41	3.97	–
CCTTACGGGTAACTCCAGGTTATAGCATCGGAGT	0.565	7.03	3.25	4.13	0.0113	0.572	0.317	0.049	-0.487	-0.0126	0.404	0.565	0.241	-0.665	0.705	0.705	0.14	0.018	0.315	0.64
CGAACGAGGTCAGAACAGGACAGTGAAGGATGAT	5.64	4.06	0.279	2.95	0.317	4.97	4.86	4.15	1.32	3.02	3.38	4.26	0.826	0.461	1.39	3.87	0.676	0.667	4.4	–
